Compound activity as filed in PubChem.
PAFAH2 inh – PAFAH2 (human) inhibition; actives 0.99% (n = 340,000); Q99487; AID 492956; inhibition, % at 3.39 µM; recombinant PAFAH2, FP-rhodamine activity probe, fluorescence polarization;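 active means inhibition above the mean over all tested compounds plus 3 SD, cut at about 30% in these data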;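 further: inhibitors block probe labeling of enzyme so polarization drops; 0% = enzyme with DMSO and 100% = wells lacking PAFAH2 protein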
ZTA counter – ZTA (EBV) inhibition in EBNA-1 counter-screen; P03206; ZTA-DNA binding, fluorescence polarization; inhibition, % at 11 µM; actives 0.15% (n = 320,000); AID 2234; in the data active means inhibition above about 33%
Target sequence (P03206 whole entry, looked up): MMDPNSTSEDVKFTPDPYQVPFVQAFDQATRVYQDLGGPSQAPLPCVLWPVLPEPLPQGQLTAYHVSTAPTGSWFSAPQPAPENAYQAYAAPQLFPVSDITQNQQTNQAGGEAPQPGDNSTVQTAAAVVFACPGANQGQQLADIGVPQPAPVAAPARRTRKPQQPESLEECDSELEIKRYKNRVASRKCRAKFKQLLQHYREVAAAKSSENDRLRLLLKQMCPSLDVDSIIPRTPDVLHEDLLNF
rCAG RNA binder – r(CAG) repeat RNA binding; inhibition, % at 3 µM; TO-PRO-1 dye displacement fluorescence; actives 1.3% (n = 370,000); AID 651821;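 active means inhibition above the plate cutoff, the mean of all test compounds on that plate plus 3 SD, cut at about 35% in these data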;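 further: 0% = DMSO alone and 100% = 100 µM mitoxantrone as full dye displacement; higher means more dye released from RNA so lower well fluorescence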
PAFAH1B3 FP inh – PAFAH1B3 (human) inhibition. actives 0.28% (n = 340,000). inhibition, % at 3.39 µM. AID 492972. recombinant PAFAH1B3, FP-rhodamine probe, fluorescence polarization;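 active means inhibition above the screen-wide average of all tested compounds plus 3 SD, cut at about 25% in these data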;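 further: 0% = enzyme with DMSO only and 100% = wells lacking PAFAH1B3 protein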
Target sequence (Q15102 whole entry, looked up): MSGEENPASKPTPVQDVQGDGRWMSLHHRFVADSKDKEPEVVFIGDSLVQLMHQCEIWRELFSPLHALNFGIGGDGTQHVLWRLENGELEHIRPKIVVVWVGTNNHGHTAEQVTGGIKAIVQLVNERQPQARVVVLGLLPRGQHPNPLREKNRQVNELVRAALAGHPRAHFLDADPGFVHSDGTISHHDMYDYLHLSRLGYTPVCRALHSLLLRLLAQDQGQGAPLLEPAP
PAFAH1B2 inh – PAFAH1B2 (human) inhibition. recombinant PAFAH1B2, FP-rhodamine activity probe, fluorescence polarization. inhibition, % at 3.39 µM. actives 1.2% (n = 340,000);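 active means inhibition above the mean of all tested compounds plus 3 SD, cut at about 24% in these data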;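 further: 0% = enzyme with DMSO and 100% = wells lacking PAFAH1B2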
Target sequence (P68402 whole entry, looked up): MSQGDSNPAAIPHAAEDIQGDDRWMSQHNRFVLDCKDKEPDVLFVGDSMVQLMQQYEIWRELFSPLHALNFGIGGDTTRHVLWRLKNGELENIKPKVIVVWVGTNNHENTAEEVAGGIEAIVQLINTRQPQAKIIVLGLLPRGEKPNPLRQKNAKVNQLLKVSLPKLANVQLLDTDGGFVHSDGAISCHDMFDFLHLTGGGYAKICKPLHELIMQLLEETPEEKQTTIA
EBNA-1 inh – blocks EBNA-1 binding to DNA; inhibition, % at 14.8 µM; actives 0.34% (n = 300,000); EBNA-1 DNA binding, fluorescence polarization; in the data active means inhibition above about 28%
rCAG binder conf – r(CAG) RNA repeat binding, confirmation; shares compounds with rCAG RNA binder; TO-PRO-1 dye displacement fluorescence; inhibition, % at 3 µM; actives 70% (n = 4,300);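 active means inhibition above a per-plate cutoff, the mean inhibition of sample wells plus 3 SD, cut at about 35% in these data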;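 further: loss of TO-PRO-1 fluorescence as compound displaces dye from 1x1 AA loop RNA; 0% = DMSO only wells and 100% = 100 µM mitoxantrone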
DNA CAG counter – counter-screen for rCAG RNA binders: DNA CAG dye complex inhibitors | actives 94% (n = 4,300) | shares compounds with rCAG RNA binder | inhibition, % at 3 µM | d(CAG) DNA oligo TO-PRO-1 dye displacement, fluorescence | AID 652068;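 active means inhibition above its plate's cutoff, the mean test-well inhibition plus 3 SD, cut at about 4.8% in these data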;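 further: 0% = DNA dye mix with DMSO and 100% = 100 µM mitoxantrone; hits displace the dye from DNA and so lower well fluorescence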
dCAG dye DR – DNA CAG dye complex inhibition, dose response counter-screen | shares compounds with rCAG RNA binder | DNA CAG/GTC duplex TO-PRO-1 dye displacement fluorescence | IC50, µM | actives 20% (n = 250) | AID 686960; in the data active means IC50 below about 10 µM
* marks the source's active call; other numbers are inactive results; i = inactive; . = no result given. Most compounds without a hit are left out; they make up all but 2.9% or so of the library.

SMILES	PAFAH2 inh	ZTA counter	rCAG RNA binder	PAFAH1B3 FP inh	PAFAH1B2 inh	EBNA-1 inh	rCAG binder conf	DNA CAG counter	others
COc1ccc(NC(=O)Nc2nc(C(N)CC(C)C)cs2)cc1 (stereo not drawn)	.	.	27.6	.	.	.	.	.
COC(=O)[C@H]1C[C@@]2(C3C=CC=C3)c3ccccc3N[C@H]2N1	.	.	8.0	.	.	.	.	.
CCOC(=O)C1(Cc2ccccc2)CCN(Cc2cccc(C#N)c2)CC1	.	.	-2.7	.	.	.	.	.
O=C(Cc1csc(NC(=O)Nc2ccc(Cl)cc2)n1)NC1CCCC1	-2.2	-6.2	40.5*	8.5	22.1	-3.8	16.2	14.7*
Cc1cc(C)nc(/N=C2/NC(=O)CS2)n1	2.9	2.5	1.8	2.6	4.0	5.5	.	.
COc1ccc2[nH]c(C(=O)O)c(NS(=O)(=O)c3ccc(C)c(C)c3)c2c1	6.6	2.0	43.5*	8.6	18.3	1.4	24.5	5.9*
COc1cc(C2CC(c3ccccc3)=NN2c2ccccc2)ccc1OCC(=O)O (stereo not drawn)	7.8	5.2	40.7*	9.0	6.8	0.5	50.4*	14.6*
Cc1ccc2nc(-c3ccc(NC(=O)CSc4nccc(=O)[nH]4)cc3)sc2c1	4.1	2.0	39.5*	-25.1	-8.8	11.8	70.9*	33.0*	dCAG dye DR=>29.9
Cc1cc(C)c(S(=O)(=O)/N=C2\C=C(NS(=O)(=O)c3ccccc3)C(=O)c3ccccc32)c(C)c1	4.1	-2.5	44.6*	-5.0	-0.4	-2.5	85.1*	56.8*
C[C@H]1COC(=O)[C@@H](Cc2ccc(F)cc2)C/C=C\C[C@@H](CC(=O)NCCO)C(=O)N1	7.2	.	-2.1	-5.7	1.5	.	.	.
CC1CCN(S(=O)(=O)c2nnc(NC(=O)c3ccccc3Br)s2)CC1	3.1	1.1	37.1*	5.2	27.8*	1.0	27.7	6.5*
CCOC(=O)Cc1cc(=O)n(-c2nc3ccccc3s2)[nH]1	30.5*	-7.3	73.5*	3.9	1.1	8.2	33.5	12.2*
O=C(OCn1nnc2ccccc2c1=O)c1cccnc1	5.5	1.7	3.8	0.0	-2.5	-1.4	.	.
CCOC(=O)Cc1csc(N/N=C/c2ccc(Cl)cc2)n1	7.7	2.8	4.3	-7.9	-0.6	-5.4	.	.
COC(=O)c1scc(C#N)c1N/N=C(\C#N)S(=O)(=O)c1ccc(Cl)cc1	.	-2.3	40.8*	.	.	-9.1	66.1*	20.8*
COc1cc(OC)c2c(O)c3c(=O)cc(C)oc3c(-c3c(OC)cc4cc5c(c(O)c4c3O)C(=O)CC(C)(O)O5)c2c1 (stereo not drawn)	.	.	44.3*	.	.	.	41.4*	22.3*
CC(C)Cn1c(N)c(C(=O)COC(=O)c2cc(-c3ccco3)nc3ccccc23)c(=O)n(C)c1=O	1.2	6.9	41.2*	8.3	4.3	-7.3	38.7*	19.9*
O=C1Nc2ccccc2C1=Nc1cccc([N+](=O)[O-])c1	-1.2	-11.9	6.5	20.8	11.6	5.2	.	.
CC(C)n1nnnc1C1c2ccccc2OCC(=O)N1Cc1cccc(C(F)(F)F)c1 (stereo not drawn)	.	.	-1.4	.	.	.	.	.
C=C1C[C@@H]2C[C@@H]2CN(S(=O)(=O)c2ccc(C)cc2)[C@@H]1COCc1ccccc1	.	.	2.0	.	.	.	.	.
COC(=O)C1CN(Cc2ccccc2)CCS(=O)(=O)N1Cc1ccc(F)cc1 (stereo not drawn)	.	.	-0.2	.	.	.	.	.
O=C(COC(=O)C12CC3CC(CC(C3)C1)C2)Nc1ccc2[nH]c(=O)[nH]c2c1	-1.1	0.8	.	-2.9	9.9	5.6	.	.
O=C(/C=C1\C(=O)Nc2ccccc21)/C=C1\C(=O)Nc2ccccc21	5.1	.	39.0*	3.8	7.8	.	31.7	19.8*
S=c1[nH]nc(-c2cc(-c3ccccc3)n[nH]2)n1N=Cc1cccc(OCc2ccccc2)c1	.	.	76.8*	.	.	.	63.3*	31.8*
CCOC(=O)[C@]12CCCCC/C=C\1N(CCc1ccc(Cl)cc1)C(=O)[C@H]2CC(=O)NCc1ccccc1	.	.	4.6	.	.	.	.	.
SMILES	PAFAH2 inh	ZTA counter	rCAG RNA binder	PAFAH1B3 FP inh	PAFAH1B2 inh	EBNA-1 inh	rCAG binder conf	DNA CAG counter	others
CCNC(=O)N1CCN(c2ccc(N3CCN(Cc4ccccc4)[C@@H](C)C3)c(C)c2)[C@@H](C)C1	.	.	1.6	.	.	.	.	.
CNc1ccc(Br)cc(C(=O)/C=C/c2cccc(OC)c2)c1=O	27.1	0.2	36.0*	10.5	-3.5	9.8	37.1*	16.0*
Cc1csc(NC(=O)c2ccc(COc3ccc(Cl)c(Cl)c3)o2)n1	.	.	4.5	.	.	.	.	.
Cc1cc(C)nc(NS(=O)(=O)c2ccc(NC(=O)c3cc(-c4ccccc4)nc4ccccc34)cc2)n1	-9.9	10.3	48.7*	-3.5	-1.7	7.7	61.6*	24.7*
O=C(O)c1ccccc1-c1ccc(C=c2sc3nc4cc(Br)cnc4n3c2=O)o1	.	.	81.5*	.	.	.	72.0*	38.6*
c1coc(-c2nnc3n2N=C(c2ccc4c(c2)OCO4)CS3)c1	.	.	3.6	.	.	.	.	.
COc1ccc(Cn2cc(CN3CC(N4CCSCC4)CS3(=O)=O)nn2)cc1 (stereo not drawn)	.	.	3.1	.	.	.	.	.
COc1ccc(S(=O)(=O)N2CCCc3nc(C)c(C)cc32)cc1	.	.	1.1	.	.	.	.	.
Cc1ccc(S(=O)(=O)Nc2cc(C(=O)O)ccc2N2CCC(C)CC2)cc1C	.	.	41.7*	.	.	.	41.0*	11.4*
COc1ccccc1C(=O)CSc1nnc(-c2ccncc2)n1-c1ccc(Cl)cc1	.	.	4.2	.	.	.	.	.
CCCOc1ccc(C(CC(=O)O)NC(=O)c2sc3ccccc3c2Cl)cc1 (stereo not drawn)	4.5	6.8	53.0*	14.5	6.0	0.3	42.4*	9.9*
O=C(NNC(=S)Nc1ccc(Cl)c(Cl)c1)c1cccc([N+](=O)[O-])c1	.	0.7	78.9*	.	.	6.6	78.9*	33.1*
Nc1nnc(SCC(=O)c2ccccc2)s1	0.0	-1.6	4.0	0.2	1.6	-22.0	.	.
Fc1ccccc1-c1n[nH]c(=S)n1N=Cc1ccc(-c2ccccc2)cc1	.	.	60.5*	.	.	.	48.1*	13.6*
O=C(COc1cccc2ccccc12)Nc1cc(Cl)ccc1C(=O)O	13.0	-0.7	74.9*	-3.5	-3.7	5.6	70.4*	30.1*	dCAG dye DR=i
O=c1[nH]c(Cc2cccs2)nc2ccccc12	-3.4	-10.6	-1.2	0.8	0.6	-2.5	.	.
C[C@@H]1OC(C2CCCCC2)N(C)[C@H]2C[C@H]3c4[nH]c5cccc(-c6ccccc6)c5c4CCN3C[C@@H]12 (stereo partly drawn)	.	.	6.8	.	.	.	.	.
